Experimental data as given in PubChem BioAssay (NCATS).
Inconclusive results are not listed. Active and inactive are the calls of the source. The call rests on the fitted dose curve; in most records, active means well fitted curve in the direction sought with a large enough effect; inconclusive means small, poorly fitted or top-dose-only effect, or another doubt; inactive means no such curve, though single readings can be large; an effect the other way counts as inactive or inconclusive.

What was measured:
[1] = HepG2 viability counterscreen (readout 1: protease activity) against the NCATS DSHEA and TCM libraries (AID 1794841); conditions: qHTS concentration series; series mostly up to 27.3 µM;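 further: cells exposed to compounds for about 24 h before the protease read; 0% is about no effect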
In short: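 HepG2 cells (1,000 cells/well) attached ~4 h, then treated ~24 h at 37C with substances. Protease activity read by GF-AFC (25 uM final, 30 min, Ex/Em 380/510 nm); ATP content then by CellTiter-Glo luminescence.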

[2] = biological target: Cytochrome P450 2D6 (Homo sapiens) (UniProt P10635); test: qHTS for inhibitors of CYP2D6 against the NCATS DSHEA and TCM libraries (AID 1919972); conditions: CYP2D6 enzymatic inhibition, luminescence qHTS; series mostly up to 34.1 µM; further: on the % scale 0 is the no-effect control and ±100 the full control effect
Sequence of Cytochrome P450 2D6 (Homo sapiens) (P10635 whole entry, looked up): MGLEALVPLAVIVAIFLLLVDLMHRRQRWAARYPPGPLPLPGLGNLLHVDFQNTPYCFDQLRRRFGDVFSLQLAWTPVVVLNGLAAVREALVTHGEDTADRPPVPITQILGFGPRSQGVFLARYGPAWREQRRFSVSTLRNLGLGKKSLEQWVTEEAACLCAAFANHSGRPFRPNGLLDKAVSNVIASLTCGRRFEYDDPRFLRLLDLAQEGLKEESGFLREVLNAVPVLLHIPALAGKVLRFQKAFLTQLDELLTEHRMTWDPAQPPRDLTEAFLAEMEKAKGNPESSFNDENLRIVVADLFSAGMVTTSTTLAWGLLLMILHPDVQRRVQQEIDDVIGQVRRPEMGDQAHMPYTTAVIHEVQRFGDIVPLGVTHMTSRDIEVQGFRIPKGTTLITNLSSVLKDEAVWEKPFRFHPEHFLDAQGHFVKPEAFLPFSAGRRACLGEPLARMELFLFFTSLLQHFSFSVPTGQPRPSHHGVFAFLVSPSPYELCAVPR
In short: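 Luminescent P450-Glo read-out of CYP2D6 turnover of a luciferin substrate after NADPH-driven reaction of 30-45 min at room temperature. Compounds were first preincubated 15 min with enzyme at titrated concentrations; quinidine was the intraplate control.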

[3] = biological target: Cytochrome P450 2C9 (Homo sapiens) (UniProt P11712); test: qHTS for inhibitors of CYP2C9 against the NCATS DSHEA and TCM libraries (AID 1919973); conditions: recombinant CYP2C9 enzyme activity, luminescence; series mostly up to 4.27 µM;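 further: luminogenic pro-luciferin CYP2C9 substrate turned into luciferin with NADPH regeneration; on the % scale 0 is the no-effect control and ±100 the full control effect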
Sequence of Cytochrome P450 2C9 (Homo sapiens) (P11712 whole entry, looked up): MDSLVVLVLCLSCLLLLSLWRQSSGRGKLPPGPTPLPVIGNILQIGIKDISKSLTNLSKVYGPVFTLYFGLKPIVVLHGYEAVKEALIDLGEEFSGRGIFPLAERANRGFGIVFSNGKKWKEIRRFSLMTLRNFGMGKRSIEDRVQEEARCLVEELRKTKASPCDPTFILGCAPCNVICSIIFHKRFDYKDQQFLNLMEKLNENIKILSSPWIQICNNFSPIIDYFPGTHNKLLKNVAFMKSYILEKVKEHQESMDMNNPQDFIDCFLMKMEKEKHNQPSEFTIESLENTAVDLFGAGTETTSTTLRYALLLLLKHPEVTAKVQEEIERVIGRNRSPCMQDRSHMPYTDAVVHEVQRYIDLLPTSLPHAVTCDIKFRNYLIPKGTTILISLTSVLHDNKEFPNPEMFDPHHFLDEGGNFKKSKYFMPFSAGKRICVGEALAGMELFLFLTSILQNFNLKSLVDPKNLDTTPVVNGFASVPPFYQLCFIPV
In short: (§1)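 Luminescent P450-Glo format: compounds preincubated 15 min with enzyme and luciferin substrate, reaction run 30-45 min after NADPH regeneration solution. Intraplate controls: ketoconazole for CYP3A4 and CYP2C19, sulfaphenazole for CYP2C9.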

[4] = biological target: Cytochrome P450 2C19 (Homo sapiens) (UniProt P33261); test: qHTS for inhibitors of CYP2C19 against the NCATS DSHEA and TCM libraries (AID 1919974); conditions: CYP2C19 enzyme inhibition, luminescence qHTS; series mostly up to 4.27 µM;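 further: luminescence from luciferin released by CYP2C19 oxidation of a pro-luciferin substrate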; further: potency means the concentration at half of the fitted maximal effect; on activity change, negative = inhibition: on the % scale 0 is the no-effect control and ±100 the full control effect
Sequence of Cytochrome P450 2C19 (Homo sapiens) (P33261 whole entry, looked up): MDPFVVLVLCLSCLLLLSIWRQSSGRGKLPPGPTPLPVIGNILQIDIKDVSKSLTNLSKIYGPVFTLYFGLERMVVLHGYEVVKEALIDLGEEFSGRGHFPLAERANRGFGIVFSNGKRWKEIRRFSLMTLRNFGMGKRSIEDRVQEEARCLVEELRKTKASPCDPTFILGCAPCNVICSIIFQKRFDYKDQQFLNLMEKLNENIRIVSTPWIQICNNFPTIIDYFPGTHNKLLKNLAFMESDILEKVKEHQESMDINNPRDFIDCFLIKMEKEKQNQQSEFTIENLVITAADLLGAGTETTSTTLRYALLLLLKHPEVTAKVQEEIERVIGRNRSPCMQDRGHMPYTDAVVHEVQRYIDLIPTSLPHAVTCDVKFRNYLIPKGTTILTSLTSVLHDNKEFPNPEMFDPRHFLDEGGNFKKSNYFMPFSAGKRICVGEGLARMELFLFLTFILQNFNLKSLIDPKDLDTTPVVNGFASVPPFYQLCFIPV
In short: as §1

[5] = KB-3-1 P-gp reporter qHTS against the NCATS DSHEA and TCM libraries (AID 1919975); conditions: KB-3-1 parental cells, CellTiter-Glo luminescence viability, 72 h; series mostly up to 26.1 µM; further: 0% is about no effect
In short: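 Parental KB-3-1 human cervical adenocarcinoma cells (500 cells/well, DMEM + 10% FBS) were treated with substances for ~72 h at 37C; viability was read by CellTiter-Glo luminescence.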

[6] = qHTS Counterscreen for compound interference against the NCATS DSHEA and TCM libraries (AID 1919978); conditions: firefly luciferase detection reagent interference, luminescence; further: % of control where 0% means no effect
In short: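 D-luciferin (1 uM final) or 100 mM potassium phosphate buffer alone was preincubated 15 min at RT with compounds (19.5 nM to 39.8 uM final). Luciferin detection reagent was then added and luminescence read after 30 min at RT.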

[7] = Dual reporter qHTS for agonist of Pregnane X Receptor (hPXR) against the NCATS DSHEA and TCM libraries: Fluorescence readout (AID 1920058); conditions: PXR dual reporter cells; series mostly up to 40 µM; further: 0% is about no effect
In short: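 hPXR-Luc HepG2 cells, 2000/well in charcoal-stripped serum, attached 5 h, dosed for ~24 h at 37 °C. Fluorescence read is CellTiter-Fluor viability (Ex/Em 405/540 nm); rifampicin positive, tetraoctyl ammonium bromide (92 µM) cytotoxicity controls.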

[8] = biological target: Nuclear receptor subfamily 1 group I member 2 (Homo sapiens) (UniProt O75469); test: Dual reporter qHTS for agonist of Pregnane X Receptor (hPXR) against the NCATS DSHEA and TCM libraries: Luminescence readout (AID 1920059); conditions: hPXR dual reporter cells, luciferase luminescence agonist; series mostly up to 40 µM; further: 0% is about no effect
Sequence of Nuclear receptor subfamily 1 group I member 2 (Homo sapiens) (O75469 whole entry, looked up): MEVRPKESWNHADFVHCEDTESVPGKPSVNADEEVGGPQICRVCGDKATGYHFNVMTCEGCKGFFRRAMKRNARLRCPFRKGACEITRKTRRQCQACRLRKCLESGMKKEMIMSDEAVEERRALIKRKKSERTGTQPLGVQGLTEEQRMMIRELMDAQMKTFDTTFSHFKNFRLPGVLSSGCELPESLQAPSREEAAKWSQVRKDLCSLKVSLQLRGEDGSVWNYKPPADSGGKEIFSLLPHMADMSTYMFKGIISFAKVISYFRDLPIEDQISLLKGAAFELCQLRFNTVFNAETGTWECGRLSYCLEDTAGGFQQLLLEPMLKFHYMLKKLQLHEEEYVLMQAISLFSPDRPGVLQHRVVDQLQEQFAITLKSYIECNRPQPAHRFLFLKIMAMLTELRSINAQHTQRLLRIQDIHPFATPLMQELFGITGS
In short: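 hPXR-LucHepG2 cells in phenol red-free DMEM with 5% charcoal-stripped FBS, 2000 cells/well, attached 5 h, then exposed 24 h at 37C to compounds; rifampicin as positive agonist control (2.8 nM–92 uM). Luciferase luminescence read.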

[9] = biological target: Nuclear receptor subfamily 1 group I member 2 (Homo sapiens) (UniProt O75469); test: Dual reporter qHTS for antagonist of Pregnane X Receptor (hPXR) against the NCATS DSHEA and TCM libraries: Luminescence Readout (AID 1920060); conditions: hPXR dual reporter cells, luciferase luminescence, antagonist mode; series mostly up to 40 µM;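 further: HepG2 cells carrying hPXR luciferase reporter stimulated with rifampicin at 2 µM; 0% is about no effect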
In short: (§2)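 HepG2 hPXR-Luc, 2000 cells/well, charcoal-stripped FBS medium; 5 h attach; RIF 2 uM final; 24 h 37C/5% CO2; CellTiter-Fluor 1 h, fluor 405/540; ONE-Glo 30 min RT, lum.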

[10] = Dual reporter qHTS for antagonist of Pregnane X Receptor (hPXR) against the NCATS DSHEA and TCM libraries: Fluorescence Readout (AID 1920061); conditions: PXR dual reporter cells, antagonist mode; series mostly up to 40 µM; further: 0% is about no effect
In short: as §2

[11] = Primary qHTS for inhibitors of nuclear receptor binding SET domain protein 2 (NSD2) in an RCH-ACV wild type WT cells (2C) (AID 1645877); conditions: RCH-ACV (leukaemia line) NSD2 WT (2C) viability, CellTiter-Glo, 72 h; series mostly up to 44.9 µM; further: nearly all actives have a fitted effect of over 70% in size; further: potency means the concentration at half of the fitted maximal effect
[12] = biological target: DNA repair nuclease/redox regulator APEX1 (Homo sapiens) (UniProt P27695); test: qHTS Validation Assay for Inhibitors of the Human Apurinic/apyrimidinic Endonuclease 1 (APE1) (AID 1705;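 further: TAMRA fluorescence gain over two minutes as APE1 cuts a quenched THF abasic duplex; on the % scale 0 is the no-effect control and ±100 the full control effect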); conditions: purified APE1 endonuclease activity, fluorescence, titration; series mostly up to 57.1 µM
Sequence of DNA repair nuclease/redox regulator APEX1 (Homo sapiens) (P27695 whole entry, looked up): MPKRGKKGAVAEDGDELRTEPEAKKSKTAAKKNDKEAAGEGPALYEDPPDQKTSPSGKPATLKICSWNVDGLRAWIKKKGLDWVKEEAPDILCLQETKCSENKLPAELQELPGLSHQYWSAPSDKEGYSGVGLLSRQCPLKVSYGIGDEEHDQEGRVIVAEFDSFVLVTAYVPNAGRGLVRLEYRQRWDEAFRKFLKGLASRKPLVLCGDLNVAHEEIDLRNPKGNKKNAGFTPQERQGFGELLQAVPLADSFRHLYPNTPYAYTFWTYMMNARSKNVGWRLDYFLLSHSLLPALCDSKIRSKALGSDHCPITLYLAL
In short: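 Human APE1 was preincubated with compound for 15 min at room temperature, then 50 nM (final) THF-abasic double-stranded DNA substrate bearing 5'-TAMRA and 3'-BHQ-2 was added. Incision-driven fluorescence rise (ex 525/em 598 nm) was read kinetically.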

[13] = qHTS for differential inhibitors of proliferation of Plasmodium falciparum line 3D7 (AID 1876);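 further: parasite growth measured after three days of culture; 0% = vehicle wells and -100% = reference inhibitor wells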; conditions: P. falciparum 3D7 proliferation inhibition; series mostly up to 28.7 µM
[14] = qHTS for differential inhibitors of proliferation of Plasmodium falciparum line D10 (AID 1877); conditions: series mostly up to 28.7 µM;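 further: parasites grown with compound for 72 h before DNA staining; plate controls were vehicle wells for no effect and reference inhibitor wells for full effect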
[15] = qHTS for differential inhibitors of proliferation of Plasmodium falciparum line Dd2 (AID 1882); conditions: Potency: Plasmodium falciparum Dd2 proliferation inhibition; series mostly up to 28.7 µM;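 further: plate controls were DMSO vehicle for no effect and 0.29 µM artemisinin for full effect; nearly all actives have a fitted effect of over 65% in size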
In short: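 Dd2-infected erythrocytes (0.3% parasitemia, 2.5% hematocrit final) incubated with compound 72 h at 37 C, 5% CO2; lysed with saponin/Triton buffer containing SYBR Green I, incubated overnight in the dark, then read by fluorescence (485/535 nm). Normalized to 0.29 uM artemisinin and DMSO.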

[16] = qHTS for differential inhibitors of proliferation of Plasmodium falciparum line W2 (AID 1883); conditions: Potency: Plasmodium falciparum W2 proliferation inhibition; series mostly up to 28.7 µM;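 further: parasites grown with compound for 72 h before lysis and staining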; further: potency means the concentration at half of the fitted maximal effect;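 on activity change, negative = inhibition: 0% = vehicle wells and -100% = control inhibitor wells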
[17] = qHTS for differential inhibitors of proliferation of Plasmodium falciparum line HB3 (AID 1886); conditions: Potency: Plasmodium falciparum HB3 proliferation inhibition; series mostly up to 28.7 µM;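 further: parasites grown with compound for 72 h before SYBR Green readout; plate controls were vehicle for no effect and reference inhibitor for full effect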
[18] = biological target: ATP-dependent DNA helicase Q1 (Homo sapiens) (UniProt P46063); test: qHTS Validation Assay for Inhibitors of RecQ-Like Dna Helicase 1 (RECQ1) (AID 2353); conditions: recombinant RECQ1 helicase DNA unwinding assay; series mostly up to 25.6 µM;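 further: plate controls were DMSO vehicle for no effect and enzyme-free control for full effect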
Sequence of ATP-dependent DNA helicase Q1 (Homo sapiens) (P46063 whole entry, looked up): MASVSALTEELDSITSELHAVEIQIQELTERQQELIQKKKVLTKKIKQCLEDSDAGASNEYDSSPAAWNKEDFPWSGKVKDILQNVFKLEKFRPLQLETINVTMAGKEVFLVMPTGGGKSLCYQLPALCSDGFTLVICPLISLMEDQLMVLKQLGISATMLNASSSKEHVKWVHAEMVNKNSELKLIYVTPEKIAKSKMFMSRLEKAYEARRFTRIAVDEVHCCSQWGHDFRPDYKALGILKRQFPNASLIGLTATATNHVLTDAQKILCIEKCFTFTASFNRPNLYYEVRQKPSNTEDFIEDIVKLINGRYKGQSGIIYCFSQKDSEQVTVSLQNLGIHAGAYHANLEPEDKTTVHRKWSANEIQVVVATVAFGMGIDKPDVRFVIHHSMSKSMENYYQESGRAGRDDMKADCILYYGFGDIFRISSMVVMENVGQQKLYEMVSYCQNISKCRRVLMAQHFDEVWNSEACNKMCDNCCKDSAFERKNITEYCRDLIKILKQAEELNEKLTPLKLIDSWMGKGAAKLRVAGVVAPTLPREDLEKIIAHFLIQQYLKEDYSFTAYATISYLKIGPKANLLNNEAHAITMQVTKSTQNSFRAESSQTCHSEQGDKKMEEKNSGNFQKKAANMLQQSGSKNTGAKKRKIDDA
In short: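 50 nM RECQ1T1 preincubated 15 min with compound in Tris pH 8.0 buffer with MgCl2, DTT, Tween-20 and 2.5 ug/ml poly(dI-dC); started with 200 nM TAMRA/BHQ-2 forked duplex and 2 mM ATP. Unwinding read as fluorescence (525/598 nm), two reads 2 h apart.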

[19] = Validation screen for small molecules that induce DNA re-replication in MCF 10A normal breast cells (AID 463097); conditions: MCF 10A cells, DNA re-replication phenotype imaging; series mostly up to 46.1 µM; further: nearly all actives have a fitted effect of over 60% in size; further: potency means the concentration at half of the fitted maximal effect
In short: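 Readout: Hoechst nuclear fluorescence intensity, 405 ex / 500-530 em, by scanning plate imager; re-replication scored as increase in nuclei with elevated DNA content. Cells exposed to compound 48 hr, 37 C, 5% CO2 beforehand.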

[20] = biological target: M-phase phosphoprotein 8 (Homo sapiens) (UniProt Q99549); test: qHTS Validation Assay for Inhibitors for MPP8 Chromodomain Interactions with Methylated Histone Tails (AID 488949); conditions: AlphaScreen MPP8 binding to H3K9me3 peptide; series mostly up to 114 µM; further: nearly all actives have a fitted effect of over 55% in size; further: potency means the concentration at half of the fitted maximal effect
Sequence of M-phase phosphoprotein 8 (Homo sapiens) (Q99549 whole entry, looked up): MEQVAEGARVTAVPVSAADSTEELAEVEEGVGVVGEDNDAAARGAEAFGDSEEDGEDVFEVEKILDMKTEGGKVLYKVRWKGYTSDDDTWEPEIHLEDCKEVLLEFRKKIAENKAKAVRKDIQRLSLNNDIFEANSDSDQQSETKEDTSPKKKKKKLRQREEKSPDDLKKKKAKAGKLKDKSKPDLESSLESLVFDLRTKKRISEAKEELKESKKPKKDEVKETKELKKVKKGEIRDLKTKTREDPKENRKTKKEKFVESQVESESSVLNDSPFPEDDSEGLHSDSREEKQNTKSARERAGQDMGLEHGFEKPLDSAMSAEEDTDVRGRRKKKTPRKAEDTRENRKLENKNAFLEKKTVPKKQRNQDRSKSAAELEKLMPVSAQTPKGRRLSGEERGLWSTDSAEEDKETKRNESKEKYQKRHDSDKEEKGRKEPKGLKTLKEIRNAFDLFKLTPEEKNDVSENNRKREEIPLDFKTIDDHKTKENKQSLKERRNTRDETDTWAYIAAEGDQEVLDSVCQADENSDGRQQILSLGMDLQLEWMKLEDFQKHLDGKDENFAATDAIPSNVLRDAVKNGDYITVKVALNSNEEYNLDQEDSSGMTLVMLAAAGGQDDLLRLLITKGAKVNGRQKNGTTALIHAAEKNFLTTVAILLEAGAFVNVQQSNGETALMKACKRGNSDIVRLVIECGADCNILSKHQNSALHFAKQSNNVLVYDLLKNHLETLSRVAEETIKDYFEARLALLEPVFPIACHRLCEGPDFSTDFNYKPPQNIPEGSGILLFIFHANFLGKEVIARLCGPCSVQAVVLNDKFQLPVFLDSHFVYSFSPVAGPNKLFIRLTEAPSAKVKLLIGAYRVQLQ
In short: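 MPP8 (50 nM) was preincubated with biotinylated H3(1-18)K9me3 peptide (50 nM) in PBS pH 7.4, 0.01% Tween-20 for 30 min at room temperature, then with compounds for 30 min; binding was detected by AlphaScreen.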

CCCCC[C@H](O)CC(=O)CCc1ccc(O)c(OC)c1
inactive: outcome [1] | outcome [2] | Potency [3] | outcome [5] | max response [6] 0.254% | outcome [7] | outcome [8] | outcome [9] | outcome [10]
active: Potency [4] 14.1 µM

CC/C=C\C/C=C\C/C=C\C/C=C\C/C=C\CCCCCC(=O)O
inactive: activity change, negative = inhibition [1] -1.31% [at 3.42 µM] | activity change, negative = inhibition [2] -3.67% [at 4.27 µM] | Potency [3] | Potency [4] | activity change, negative = inhibition [5] -17.1% [at 3.26 µM] | max response [6] 0.0363% | activation [7] -9.65% [at 5 µM] | activation [8] -6.56% [at 5 µM] | activity change, negative = inhibition [9] -29.3% [at 5 µM] | activity change, negative = inhibition [10] 2.07% [at 5 µM]

CNC(=O)[C@H]1O[C@@H](n2cnc3c(NCc4cccc(I)c4)nc(Cl)nc32)[C@H](O)[C@@H]1O
inactive: Potency [11]

NCCNS(=O)(=O)c1cccc2cnccc12
inactive: Potency [12] | Potency [13] | Potency [14] | Potency [15] | Potency [17] | Potency [18] | Potency [19] | Potency [20]
active: Potency [16] 11.2 µM

N#CC(=C(/N)Sc1ccccc1N)/C(C#N)=C(/N)Sc1ccccc1N
active: Potency [11] 14.6 µM

C[N+](C)(C)CCC(=O)c1cccc2ccccc12
inactive: Potency [12] | Potency [13] | Potency [14] | Potency [15] | Potency [16] | Potency [17] | Potency [18]
active: Potency [19] 1.78 µM | Potency [20] 10 µM
